Laboratory results from PubChem BioAssay AID447 (National Center for Advancing Translational Sciences (NCATS), 2006).
Hit rate of the full screen: of about 69,000 compounds, fewer than 10 were called active. Another 100% or so got no clear call; they are omitted. No rule for the calls is given here. Some of the results follow.

Target: UDP-N-acetylglucosamine--peptide N-acetylglucosaminyltransferase 110 kDa subunit (Homo sapiens) (UniProt O15294)
Assay: O-Glc NAc Transferase (sOGT)
Details: sOGT fluorescence polarization UDP-GlcNAc probe displacement
Excerpt: NIH Molecular Libraries Screening Centers Network [MLSCN]
NIH Chemical Genomics Center [NCGC]
Suzanne Walker [Harvard Medical School]
OGT is the sole enzyme that mediates the attachment of O-GlcNAc groups to serine and threonine residues in the nucleus and cytoplasm of eukaryotic cells, and no specific inhibitors are known. This type of glycosylation is involved in signal transduction and plays a key role in many essential cellular processes. High O-GlcNAc levels have been correlated to insulin resistance and type 2 diabetes. In addition to elucidating the role of O-GlcNAc in cellular processes, inhibitors of OGT might be useful in studying and perhaps treating type 2 diabetes. Since HTS-amenable direct assay for OGT activity is currently unavailable, a simpler substrate-displacement screen was performed. The signal measured is based on the change in fluorescence polarization of a fluorescein-labeled UDP-GlcNAc upon displacement from its complex with OGT. Recombinant truncated version of the enzyme, sOGT, as well as labeled probe, were made available by Suzanne Walker and Benjamin Gross, Harvard Medical School.
NCGC Assay Protocol Summary:
20 mM phosphate buffer, pH 8.0, 0.01% Tween-20, 500 uM THP (Tris (hydroxypropyl) phosphine).
50 nM/1.5 uM sOGT /100 uM UDP in columns 3 and 4 as negative control (full inhibition of binding, 0 % activity).
50 nM probe/1.5 uM sOGT in columns 1, 2, 5-48. Titration of UDP control (from 40 mM, then 1:2) pin-transferred to column 2. Column 1 is neutral (100% activity).
Three uL of reagents were dispensed to 1536-well Greiner black plates. Compounds and controls (20 nL) were transferred via Kalypsys PinTool. The plates were incubated for 15 min at room temperature, and then read on ViewLux (Perkin-Elmer) High-throughput CCD imager using fluorescein polarization filter set and 45 seconds exposure time. During dispense, reagent bottles were kept submerged into 4 deg C water bath and all liquid lines were covered with aluminum foil to minimize probe and protein degradation.
Keywords: NIH Roadmap, MLSCN, MLI, MLSMR, sOGT, qHTS, NCGC

UDP-N-acetylglucosamine--peptide N-acetylglucosaminyltransferase 110 kDa subunit (Homo sapiens), sequence (O15294 whole entry, looked up): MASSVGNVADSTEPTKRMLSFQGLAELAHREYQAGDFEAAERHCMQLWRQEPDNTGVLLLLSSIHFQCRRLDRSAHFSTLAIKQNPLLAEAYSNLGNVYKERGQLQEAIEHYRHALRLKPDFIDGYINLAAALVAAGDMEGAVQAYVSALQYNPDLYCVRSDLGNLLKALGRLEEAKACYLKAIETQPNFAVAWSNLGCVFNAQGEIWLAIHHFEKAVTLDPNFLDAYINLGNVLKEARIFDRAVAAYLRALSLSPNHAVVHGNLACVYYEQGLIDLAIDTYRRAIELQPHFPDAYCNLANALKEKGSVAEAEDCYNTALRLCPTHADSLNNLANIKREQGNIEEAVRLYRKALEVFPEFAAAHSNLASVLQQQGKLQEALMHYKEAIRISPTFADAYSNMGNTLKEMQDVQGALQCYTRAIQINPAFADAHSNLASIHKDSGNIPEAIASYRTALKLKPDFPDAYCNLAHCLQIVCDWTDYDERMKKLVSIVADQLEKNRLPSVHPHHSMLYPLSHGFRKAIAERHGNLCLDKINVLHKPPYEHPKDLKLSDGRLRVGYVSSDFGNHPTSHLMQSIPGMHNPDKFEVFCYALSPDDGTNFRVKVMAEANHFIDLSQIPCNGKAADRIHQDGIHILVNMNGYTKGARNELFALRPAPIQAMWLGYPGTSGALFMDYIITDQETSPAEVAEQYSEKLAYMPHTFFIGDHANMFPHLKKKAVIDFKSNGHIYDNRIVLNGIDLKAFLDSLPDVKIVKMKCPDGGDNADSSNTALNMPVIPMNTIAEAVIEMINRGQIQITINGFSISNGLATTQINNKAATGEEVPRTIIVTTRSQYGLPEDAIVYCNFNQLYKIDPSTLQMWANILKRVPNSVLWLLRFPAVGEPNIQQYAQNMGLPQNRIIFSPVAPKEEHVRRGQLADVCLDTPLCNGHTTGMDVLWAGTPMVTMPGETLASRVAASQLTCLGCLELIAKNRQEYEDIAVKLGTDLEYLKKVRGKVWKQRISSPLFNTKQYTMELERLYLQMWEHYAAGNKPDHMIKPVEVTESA

Potency, active:
O=C(O)C1=CC(=C(c2ccc(O)c(C(=O)O)c2)c2ccc(O)c(C(=O)O)c2)C=CC1=O 21.8 µM
Nc1c(S(=O)(=O)O)cc(Nc2ccc(Nc3nc(Cl)nc(Nc4ccc(S(=O)(=O)O)cc4)n3)c(S(=O)(=O)O)c2)c2c1C(=O)c1ccccc1C2=O 22.3 µM
CCCCCCCCCCCCC/C=C\[C@@H](O)[C@H](CO)NC(C)=O 25.2 µM
Cc1cc(-c2ccc(N=Nc3ccc4c(S(=O)(=O)O)cc(S(=O)(=O)O)c(N)c4c3O)c(C)c2)ccc1N=Nc1ccc2c(S(=O)(=O)O)cc(S(=O)(=O)O)c(N)c2c1O 43.7 µM
CCCn1c(=O)c(C)cn2nc(N)nc12 31.1 µM
